Test results taken from the supplement of paper PMC6555819.

Experiments:
Assay in all cases: PBM binding z-score (relative to random genomic background probes); higher = stronger binding; sequences stand for … in GC…GCGATTGACAGCGTAGAATGAAGG
[1] = system: FXR:RXRa (NR concentration 270 nM, RXRa partner concentration 90 nM)
How it was run: (§1)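 For binding z-scores, the reference was random background probes on custom Agilent 4×180K protein-binding microarrays. These arrays were incubated 1 h with ligand-free nuclear receptor dimers in PBS pH 7.4, 2% milk, 0.02% Triton X-100, 1 mM DTT, 0.2 mg/mL BSA and 0.4 mg/ml salmon testes DNA. Fluorescence was scanned after antibody detection of each partner (one per run) and regression-normalized.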

[2] = system: LXRa:RXRa (NR concentration 270 nM, RXRa partner concentration 90 nM)
How it was run: as §1

[3] = system: LXRa homodimer (NR concentration 270 nM)
How it was run: as §1

[4] = system: LXRb:RXRa (NR concentration 270 nM, RXRa partner concentration 90 nM)
How it was run: as §1

[5] = system: LXRb homodimer (NR concentration 270 nM)
How it was run: as §1

[6] = system: PPARa:RXRa (NR concentration 270 nM, RXRa partner concentration 90 nM)
How it was run: as §1

[7] = system: PPARg:RXRa (NR concentration 180 nM, RXRa partner concentration 90 nM)
How it was run: as §1

[8] = system: PPARg:RXRa 270nM:90nM, anti-RXR (NR concentration 270 nM, RXRa partner concentration 90 nM)
How it was run: as §1

[9] = system: PPARg:RXRa 30nM:10nM, anti-RXR (NR concentration 30 nM, RXRa partner concentration 10 nM)
How it was run: as §1

[10] = system: PPARg:RXRa 90nM:30nM, anti-RXR (NR concentration 90 nM, RXRa partner concentration 30 nM)
How it was run: as §1

[11] = system: PPARg:RXRa DBDmut IVT, anti-RXR (DBD mutation: RXRa K156A/R161A, NR concentration 270 nM, RXRa partner concentration 90 nM)
How it was run: as §1

[12] = system: PPARg:RXRa IVT, anti-PPARg (NR concentration 270 nM, RXRa partner concentration 90 nM)
How it was run: as §1

[13] = system: PPARg DBDmut:RXRa IVT, anti-PPARg (DBD mutation: PPARg1 K132A/R137A, NR concentration 270 nM, RXRa partner concentration 90 nM)
How it was run: as §1

[14] = system: PPARg DBDmut IVT, anti-PPARg (DBD mutation: PPARg1 K132A/R137A, NR concentration 270 nM)
How it was run: as §1

[15] = system: PPARg homodimer (NR concentration 180 nM)
How it was run: as §1

[16] = system: PXR:RXRa (NR concentration 270 nM, RXRa partner concentration 90 nM)
How it was run: as §1

[17] = system: PXR homodimer (NR concentration 270 nM)
How it was run: as §1

[18] = system: RARa:RXR (NR concentration 270 nM, RXRa partner concentration 90 nM)
How it was run: as §1

[19] = system: RARa homodimer (NR concentration 270 nM)
How it was run: as §1

[20] = system: RARb:RXRa (NR concentration 270 nM, RXRa partner concentration 90 nM)
How it was run: as §1

Row | Sequence | PBM binding z-score [1] | PBM binding z-score [2] | PBM binding z-score [3] | PBM binding z-score [4] | PBM binding z-score [5] | PBM binding z-score [6] | PBM binding z-score [7] | PBM binding z-score [8] | PBM binding z-score [9] | PBM binding z-score [10] | PBM binding z-score [11] | PBM binding z-score [12] | PBM binding z-score [13] | PBM binding z-score [14] | PBM binding z-score [15] | PBM binding z-score [16] | PBM binding z-score [17] | PBM binding z-score [18] | PBM binding z-score [19] | PBM binding z-score [20]
1 | CCTTACGGGTCACGAGGTTATAGTACGACGAGCG | 6.36 | 4.81 | 0.561 | 4.06 | 0.224 | 6.09 | 7.25 | 6.66 | 3.38 | 5.43 | 4.32 | 5.17 | 1.09 | 0.529 | 2.24 | 4.61 | 0.539 | 6.16 | 1.16 | 4.59
2 | TAGCGTAGGTCATGGGCCAGTATACCACGCGAAC | 4.78 | 3.98 | 0.0742 | 2.68 | -0.458 | 4.58 | 3.92 | 4.08 | 1.41 | 2.88 | 0.846 | 2.41 | -0.196 | 0.0667 | 0.862 | 2.19 | -0.726 | 3.4 | -0.444 | 3.9
3 | CAAACTAGGTCAATGTCAAAGTCGGTTTGTGCCA | 3.38 | 2.45 | 0.407 | 1.97 | 0.714 | 4.9 | 7.78 | 6.44 | 4.27 | 6.04 | 8.51 | 8.59 | 5.32 | 4.74 | 2.82 | 1.39 | -0.00687 | 2.11 | 0.756 | 3.86
4 | GCGACTGGGGCAAAGTAGGTTACCATAAGGTTGG | 0.147 | 0.172 | -0.28 | 0.557 | -0.493 | 2.29 | 2.59 | 3.18 | 0.758 | 2.3 | 5.3 | 5.17 | -0.411 | -0.49 | -0.0778 | 0.322 | -0.231 | 0.681 | -0.558 | 1.21
5 | TCTAGTTGGGCAAAGGTCACACACTCGAAATGCG | 5.48 | 5.45 | 3.14 | 5.08 | 0.789 | 6.58 | 10.4 | 9.73 | 9.07 | 10.3 | 2.75 | 5.71 | 0.687 | 1.14 | 5.11 | 5.64 | 1.26 | 6.56 | 2.44 | 5.1
6 | ATCTCTAGGTAACCAAGCTCAGTGAATGCCGAAC | 0.0567 | -0.156 | -0.0842 | -0.416 | 0.643 | 0.0797 | 0.181 | 0.28 | -0.0374 | 0.235 | 2.93 | 2.13 | 1.25 | 0.885 | 0.709 | -0.105 | 0.251 | 0.193 | 0.798 | 0.0628
7 | TCTTGTAGATCAGCACGTTAAGAAAGCTGGCCAA | 0.121 | 0.0301 | -0.232 | -0.0159 | -0.411 | 0.18 | -0.291 | 0.766 | 2.47 | 1.43 | 1.32 | -0.181 | -0.456 | -0.271 | -0.311 | 0.0608 | 0.0555 | 0.441 | 0.0158 | -0.204
8 | ATCTCTAGGTAACAAGCTCAGTGAAAGAGAGGAC | 0.331 | 0.45 | -0.0616 | -0.105 | 0.556 | 0.394 | 0.682 | 0.77 | 0.327 | 0.644 | 2.93 | 2.48 | 0.643 | 1.26 | 0.56 | -0.0529 | 0.34 | 0.0879 | 0.837 | 0.417
9 | ACAAGCAGGCCAAGGGTCACTCAAGATTAGTCCG | 2.26 | 2.92 | 0.0513 | 2.56 | -0.322 | 4.58 | 8.28 | 7.67 | 6.24 | 7.51 | 1.27 | 3.95 | 0.299 | -0.852 | 2.21 | 3.26 | -0.154 | 4.08 | 0.779 | 3.47
10 | CCTTACTGGTCACTGACAGGTTATAGCATTTGGA | 0.509 | 0.779 | 0.811 | 0.822 | 0.49 | 0.699 | 0.266 | 0.384 | -0.0661 | 0.378 | 1.41 | 0.777 | 0.395 | 0.913 | 1.46 | 0.611 | 0.48 | 0.74 | 1.52 | 1.72
11 | TCTTGTAGATCAAGCAGGTTTAGAAAGCCTGAGT | 0.0311 | 0.0459 | -0.387 | -0.134 | -0.464 | 0.137 | -0.639 | 0.91 | 2.24 | 1.35 | 1.37 | 0.0829 | -0.44 | 0.305 | -0.478 | 0.273 | -0.0713 | -0.152 | -0.252 | -0.191
12 | GTACCAAGGTGAATAGGTTGTTGATGAGTAGGCG | 0.414 | 0.445 | 0.0313 | 0.384 | -0.172 | 1.27 | 0.802 | 0.714 | -0.0689 | 0.204 | 1.75 | 2.2 | 0.246 | 0.502 | 0.999 | 0.105 | 0.241 | 0.634 | 1.32 | 1.36
13 | CCTGCTAGGTCAATGGTCAGCGAAAGCAGCTCGC | 2.75 | 2.4 | -0.241 | 1.4 | 0.134 | 3.37 | 5.06 | 5.2 | 3.2 | 5.18 | 4.19 | 4.06 | 0.555 | -0.25 | 1.7 | 0.865 | -0.255 | 1.87 | -0.0474 | 3.71
14 | ATCTCTAGGTAAAAGTACAGTGAATCCCGAGGAT | 0.212 | 0.0141 | 0.0637 | -0.267 | 0.728 | 0.877 | 1.98 | 3.02 | 1.49 | 3.07 | 1.64 | 1.67 | 1.14 | 1.43 | 0.118 | -0.149 | 0.313 | -0.057 | 1.08 | 0.298
